IL1B secr inh = qHTS for Inhibitors of Inflammasome Signaling: IL-1-beta AlphaLISA Primary Screen | 360,000 compounds, 4.7% hits | THP-1 LPS/ATP IL-1B secretion, AlphaLISA, 16 h; active compounds read low | activity change, % at 57.5 µM; in the data active = activity change below about -50%; inconclusive = mostly about -30% to -49%
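Secreted IL-1B measured by AlphaLISA bead assay after 16 h compound exposure of THP-1 cells; compounds (final up to 57.5 uM) added 1 h before LPS (250 ng/mL) and ATP (1.25 mM) stimulation; lower signal means less secretion.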
HepG2 tox = qHTS for Inhibitors of TGF-b: Cytotox Counterscreen; 410,000 compounds, 0.76% hits; AID 588856, 2011; HepG2 CAGA-GFP viability, ATP luminescence, 18 h; Potency, µM (doses to about 46.1 µM), actives largely listed as cytotoxic
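CellTiter-Glo luminescence gave cytotoxicity after 18 hours at 37 degrees C. The cells were HepG2 CAGA-GFP in 1% FBS DMEM, stimulated with 500 pg/mL TGF-beta after compound addition. %Activity was normalised to no-cell wells (complete cell-killing) and DMSO (no toxicity), and curves were fitted and classified.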
HT1080 IDH1KD tx = qHTS for induction of synthetic lethality in tumor cells producing 2HG: qHTS for the HT-1080-IDH1KD cell line | HT-1080 IDH1 knockdown viability, ATP luminescence, 48 h | Potency, µM (series often up to 46.1 µM), most hits filed as cytotoxic | 360,000 compounds, 2% hits | AID 686971, 2013
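Viability of IDH1-knockdown HT-1080 fibrosarcoma cells was assessed by CellTiter-Glo after 48 h at 37 °C with titrated compound; concentration-effect curves were classified by fit quality and response size.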
HT1080-NT tox = qHTS for induction of synthetic lethality in tumor cells producing 2HG: qHTS for the HT-1080-NT fibrosarcoma cell line; AID 686970, 2013; 360,000 compounds, 1.6% hits; HT-1080-NT fibrosarcoma viability, CellTiter-Glo ATP luminescence, 48 h; Potency, µM (highest dose often 46.1 µM), usual class: cytotoxic;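 note: NT is the 2HG producing partner of a matched IDH1 knockdown line; nearly all actives have a fitted effect of over 55% in size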
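Compounds were tested in concentration-response format on HT-1080-NT cells for 48 hours at 37 degrees C. Cell viability came from CellTiter-Glo luminescence; curves were classified by r2, response magnitude and activity.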
TGFb SMAD3 inh = qHTS for Inhibitors of TGF-b; HepG2 CAGA-GFP TGF-b/SMAD3 reporter, GFP fluorescence, 18 h; TGF-beta stimulated, 500 pg/mL final; Potency, µM (doses to about 46.1 µM), usual class: inhibitors; 410,000 compounds, 1.2% hits; AID 588855, 2011; note: nearly all actives have a fitted effect of over 65% in size
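Read-out: total well GFP (ex488/em500-530) summed from mean per-cell fluorescence. Cells: HEPG2 CAGA-GFP, 1% FBS DMEM, 18 h at 37 degrees C with 500 pg/mL final TGF-beta. Unstimulated wells served as the full-inhibition control; stimulated DMSO wells = 0%.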
Giardia killer = Small Molecules that selectively kill Giardia lamblia: qHTS. Giardia lamblia trophozoite viability. activity change, % at 7.66 µM, hits read low. 340,000 compounds, 0.15% hits. AID 540267, 2011; in the data active = activity change below about -80%; inconclusive = between about -30% and that limit;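 note: parasites exposed to compound for two days anaerobically before the ATP read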
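Giardia lamblia trophozoites (100 cells/well) were incubated with compounds for 48 h at 37 deg C under anaerobic conditions. Viability was read as ATP content by one-step luminescence after 15-30 min at room temperature.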
Numbers stand for hits; i = inactive; ? = inconclusive; nt = no result shown; ! = not confirmed by another sample; [ ] = another dose, or the depositor's remark. Compounds with a hit are over-represented: about 6.5% of the library has one in this group of screens. Unless noted, calls come from the whole dose curve; as a rule, active = well fitted curve in the direction sought with a large enough effect; inconclusive = small, poorly fitted or top-dose-only effect, or another doubt; inactive = no such curve, though single readings can be large; an effect the other way counts as inactive or inconclusive.

SMILES	IL1B secr inh	HepG2 tox	HT1080 IDH1KD tx	HT1080-NT tox	TGFb SMAD3 inh	Giardia killer
C/C(=N\NC(=O)c1ccc([N+](=O)[O-])c(C)c1)c1ccccc1Cl	-70	i	i	i	i	i
CCN1/C(=C/c2sc(-c3ccccc3C)c[n+]2C)Sc2ccccc21	-99	i	2.1µM	2.1µM	2.5µM	i
CN(C)CCNC(=O)c1ccc(Cl)s1	i	i	i	i	i	i
CC(C)(C)c1ccc(-c2cc(-c3ccccc3O)[nH]n2)cc1	-99	i	15µM	?	18µM	i
CNCCCC1c2ccccc2C=Cc2ccccc21	i	i	23µM	18µM	i	i
CC(C)C[C@H]1CN([C@@H](CC(C)C)CN2CCC[C@H]2CN2C(=O)C(=O)NC[C@@H]2Cc2ccc(O)cc2)C(=O)C(=O)N1CCc1ccccc1	?	nt	i	i	nt	nt
COc1cc(CN2CCN(Cc3ccc4cc(F)ccc4n3)CC2CCO)cc(OC)c1 (stereo unspecified)	?	i	i	i	i	i
Cc1ccc(-c2nnc(N3CCN(CCO)CC3)c3ccccc23)cc1	?	i	i	i	i	i
O=C1c2ccccc2NC(c2ccc(-c3ccc(F)cc3)o2)N1O (stereo unspecified)	nt	i	nt	nt	i	i
CO[C@H]1CN(C)C(=O)c2ccc(NC(=O)C3CCC3)cc2OC[C@H](C)N(Cc2ccc(F)cc2)C[C@@H]1C	-70	nt	i	i	nt	nt
CCc1ccc2[nH]c(=O)c(-c3ccccc3)c(O)c2c1	i	i	i	i	i	i
COc1ccc(Cl)cc1NC(=O)CCN1CCN(C)CC1	i	i	i	i	i	i
Cc1ccc(C(c2nnnn2Cc2cccs2)N2CCN(Cc3ccc4c(c3)OCO4)CC2)cc1 (stereo unspecified)	-64	i	?	i	i	i
CCNC(=S)N(CCc1c(C)[nH]c2ccc(C)cc12)Cc1cccs1	-53	i	?	?	?	i
Clc1nccnc1N/N=C/c1ccc(Br)cc1	i	13µM	i	i	i	i
Cc1cc(/C=C(/C#N)c2cccc(F)c2)c(C)n1-c1cccnc1	-89.0	i	i	?	?	i
Cc1cc(NC(=O)COC(=O)c2ccc(S(=O)(=O)N3CCCC3)cc2)no1	i	i	i	i	i	i
CSc1nc2nccc(/C=C\c3ccccc3)n2n1	-104.6	i	?	?	?	i
CCOc1ccc(OCC)c(NC(=O)CN(C)S(=O)(=O)c2ccc3nc(C)sc3c2)c1	-50	i	i	i	?	i
CCC(=O)N1CCc2cc(S(=O)(=O)CCC(=O)N3CCN(c4cccc(Cl)c4)CC3)ccc21	nt	i	nt	nt	?	nt
O=[N+]([O-])c1ccc(CC(Cl)c2ccccn2)cc1 (stereo unspecified)	-50	i	i	i	i	i
O=C(N/N=C/c1sc(N2CCOCC2)nc1-c1ccccc1)c1cccc(S(=O)(=O)N2CCOCC2)c1	i	i	?	3.66µM	i	i
CCc1nnc(SCc2ccc([N+](=O)[O-])cc2)nc1CC	i	i	i	i	i	i
Cc1cc(C)cc(OCC(O)CN2CCC(CN3C(=O)c4cccc5cccc(c45)C3=O)CC2)c1 (stereo unspecified)	-81	20µM	18µM	18µM	?	i
O=C(CNc1cccc(C(F)(F)F)c1)N/N=C/c1cccc(Br)c1	i	i	i	i	i	i
SMILES	IL1B secr inh	HepG2 tox	HT1080 IDH1KD tx	HT1080-NT tox	TGFb SMAD3 inh	Giardia killer
Cc1ccc2oc3c(c(=O)c2c1)C(c1ccccc1F)N(c1ccccn1)C3=O (stereo unspecified)	nt	i	nt	nt	i	nt
COc1ccc(/C=N/Nc2cc(C)nc(-n3nc(C)cc3C)n2)c(OC)c1	-103.5	i	9.2µM	?	?	i
CCOc1ccc(-c2nc(N)nc(C)c2-c2ccc(OC)c(OC)c2)c(O)c1	i	i	i	i	i	i
CC1(C)S/C(=N/N=C/c2ccco2)NC1=O	i	i	i	i	i	i
CN(C)CCCNS(=O)(=O)c1ccc(N2CCN(Cc3ccc4c(c3)OCO4)CC2)c([N+](=O)[O-])c1	-69.9	i	?	?	i	i
CN(C)c1ccc(N/C=C/C(=O)C(C)(C)C)cc1	-98	i	?	i	?	i
CN(c1cccc(NC(=O)CN(c2ccc(C34CC5CC(CC(C5)C3)C4)cc2)S(C)(=O)=O)c1)S(C)(=O)=O	i	i	20µM	?	11µM	i
COc1ccc(OC)c(/C=C/c2ccnc3ccccc23)c1	-75.8	i	?	?	?	i
CCOc1ccc(-c2cc3c(=O)n(CC(=O)Nc4cc(F)ccc4C)ccn3n2)cc1	nt	i	nt	nt	i	nt
CN(c1ccccc1)c1ccc(/C=C(\CCC(=O)O)c2nc3ccccc3s2)cc1[N+](=O)[O-]	i	i	i	i	?	i
O=C(NC(=S)NCc1cccnc1)c1ccc([N+](=O)[O-])cc1	i	i	i	i	i	i
CC(C)(C)OC(=O)N1CCC(c2c(C(=O)N3CCN(Cc4ccccc4)CC3)cnn2-c2ccc(Cl)cc2)CC1	nt	i	nt	nt	i	nt
CN(C)/C=N/C(=S)Nc1cc(Cl)cc(Cl)c1	i	i	i	i	i	i
O=C(Nc1cccc(S(=O)(=O)NC2=NCCC2)c1)c1cc(-c2ccco2)nc2ccccc12	i	i	i	i	i	i
Cc1nnc(NCc2n[nH]c(=O)c3ccccc23)c2ccccc12	-101	i	11µM	16µM	?	i
Cc1ccc([C@H]2Nc3ccc(S(=O)(=O)Nc4cccc(Cl)c4C)cc3[C@H]3C=CC[C@H]32)cc1	nt	i	nt	nt	i	i
CCOC(=O)c1cccc(C2=CC(=O)C[C@H](c3ccc(OC)c(OC)c3)C2)c1	i	i	i	i	i	i
COCCCNC(=O)COc1ccc(Br)cc1Cl	i	i	i	i	i	i
Cc1cnn(-c2cc(N/N=C/c3ccccc3Cl)ncn2)c1	i	i	i	i	i	i
COc1ccccc1NC(=O)COc1cc(Br)c(CNCCCN2CCOCC2)cc1OC	-53	i	?	?	i	i

Compound activity (PubChem BioAssay)
